# Source: PubChem BioAssay (NCATS)
# Where “and” joins values, the source holds several entries; their conditions need not be identical. Equal values may be shown once. A number with no mark means an inactive call. The list shows a part of the results. Entries that show only a call come without a potency. Calls of active or inactive are those of the source. Unless noted, calls follow the shape of the dose curve; as a rule, active = well fitted curve in the direction sought with a large enough effect; inconclusive = small, poorly fitted or top-dose-only effect, or another doubt; inactive = no such curve, though single readings can be large; an effect the other way counts as inactive or inconclusive.
# How the values were obtained:
# [1] = target: Cytochrome P450 2D6 (Homo sapiens) (UniProt P10635); assay: qHTS Assay for Inhibitors and Substrates of Cytochrome P450 2D6 (AID 891); also: nearly all actives have a fitted effect of over 60% in size; also: potency is read from the fitted curve at half-maximal effect
# Method in brief: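 Luminescent read-out of luciferin formed by 5 nM human CYP2D6 demethylating 30 uM Luciferin-ME EGE (Km level) over 60 min at room temperature after NADPH regeneration addition. Data normalized to full inhibition by 1.43 uM quinidine.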
# [2] = target: Alpha-galactosidase (Coffea arabica) (UniProt Q42656); assay: Counterscreen for Glucocerebrosidase Inhibitors: qHTS Assay for Coffee Bean alpha-Galactosidase at pH 4.5 (AID 957)
# Method in brief: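 Fluorogenic read-out: 4-methylumbelliferone at Ex 365/Em 440 nm after NaOH/glycine stop (pH 10). Enzyme 2 nM, 4-MU-alpha-galactoside 80 uM, citrate buffer pH 4.5, 20 min RT; normalized to no-enzyme and enzyme controls.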
# [3] = S16 Schwann cell PMP22 intronic element firefly luciferase assay (AID 624032); also: nearly all actives have a fitted effect of over 30% in size
# Method in brief: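 Rat S16 Schwann cells stably carrying a PMP22 intronic element-driven Fluc reporter were seeded overnight, then exposed to compounds for 24 h at 37 °C. Luminescence was normalized to PTC124 (positive control) and DMSO (0% activity).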
# [4] = target: Estrogen receptor (Homo sapiens) (UniProt P03372); assay: qHTS assay for small molecule antagonists of estrogen receptor alpha signaling (AID 588513; active = well fitted curve in the direction sought with a large enough effect in the signal ratio, with a control signal flat, not every such curve was filed as active; inconclusive = small, poorly fitted or top-dose-only effect, or effect the other way, or a change in a side signal; inactive = no such curve, though single readings can be large or run the other way; the % refers to the signal ratio; also: potency is read from the fitted curve at half-maximal effect)
# Chain of Estrogen receptor (Homo sapiens) (P03372 whole entry, looked up): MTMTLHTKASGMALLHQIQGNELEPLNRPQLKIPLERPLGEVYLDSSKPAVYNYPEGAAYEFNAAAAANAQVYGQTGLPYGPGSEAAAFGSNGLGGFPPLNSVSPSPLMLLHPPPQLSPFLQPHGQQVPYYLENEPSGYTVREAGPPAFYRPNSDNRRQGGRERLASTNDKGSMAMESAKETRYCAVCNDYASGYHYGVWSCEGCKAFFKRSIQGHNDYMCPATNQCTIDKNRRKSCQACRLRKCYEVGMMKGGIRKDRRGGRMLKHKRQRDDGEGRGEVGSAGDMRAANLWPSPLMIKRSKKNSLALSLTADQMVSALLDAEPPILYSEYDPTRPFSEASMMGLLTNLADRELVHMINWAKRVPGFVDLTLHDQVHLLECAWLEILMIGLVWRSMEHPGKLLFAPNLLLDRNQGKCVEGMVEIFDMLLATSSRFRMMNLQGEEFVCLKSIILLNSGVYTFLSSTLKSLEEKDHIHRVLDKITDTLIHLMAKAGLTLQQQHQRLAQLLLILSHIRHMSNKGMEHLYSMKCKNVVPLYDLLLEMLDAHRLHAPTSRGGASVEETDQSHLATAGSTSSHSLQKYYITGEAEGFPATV
# Method in brief: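 ER-alpha-UAS-bla GripTite HEK 293 cells in 2% charcoal/dextran-treated FBS medium; compounds titrated (1:2, duplicate), then stimulated with 0.5 nM 17-beta-estradiol for 18 h at 37C. CCF4 beta-lactamase fluorescence; Hill-fit IC50 and efficacy.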
# [5] = target: Peroxisome proliferator-activated receptor delta (Homo sapiens) (UniProt Q03181); assay: qHTS assay for small molecule antagonists of peroxisome proliferator-activated receptor delta signaling (AID 588535; active = well fitted inhibition curve with a large enough effect in the signal ratio, with a control signal flat, not every such curve was filed as active; inconclusive = small, poorly fitted or top-dose-only effect, or effect the other way, or a change in a side signal; inactive = no such curve, though single readings can be large or run the other way; the % refers to the signal ratio; also: potency is read from the fitted curve at half-maximal effect)
# Chain of Peroxisome proliferator-activated receptor delta (Homo sapiens) (Q03181 whole entry, looked up): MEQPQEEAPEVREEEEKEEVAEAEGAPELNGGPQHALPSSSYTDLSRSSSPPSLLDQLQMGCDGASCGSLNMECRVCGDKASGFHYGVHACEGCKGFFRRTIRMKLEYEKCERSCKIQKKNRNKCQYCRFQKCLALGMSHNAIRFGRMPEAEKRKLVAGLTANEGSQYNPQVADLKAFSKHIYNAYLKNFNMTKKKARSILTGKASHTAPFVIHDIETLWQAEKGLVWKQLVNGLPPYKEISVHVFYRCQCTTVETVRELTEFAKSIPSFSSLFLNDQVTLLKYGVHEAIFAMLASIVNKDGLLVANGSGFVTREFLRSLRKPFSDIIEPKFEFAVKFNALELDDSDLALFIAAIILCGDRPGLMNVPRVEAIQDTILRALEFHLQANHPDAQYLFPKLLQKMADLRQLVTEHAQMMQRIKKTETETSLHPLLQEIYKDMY
# Method in brief: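 Compounds tested in titration on PPAR-delta-UAS-bla HEK293T cells grown in charcoal/dextran-stripped serum (2%); beta-lactamase activity read via CCF4 emission at 460 and 530 nm.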
# [6] = target: Peroxisome proliferator-activated receptor gamma (Homo sapiens) (UniProt P37231); assay: qHTS assay for small molecule antagonists of peroxisome proliferator-activated receptor gamma signaling (AID 588537; active = well fitted inhibition curve with a large enough effect in the signal ratio, with a control signal flat, not every such curve was filed as active; inconclusive = small, poorly fitted or top-dose-only effect, or effect the other way, or a change in a side signal; the % refers to the signal ratio;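 also: reporter cells co-stimulated with 50 nM rosiglitazone agonist during compound treatment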)
# Chain of Peroxisome proliferator-activated receptor gamma (Homo sapiens) (P37231 whole entry, looked up): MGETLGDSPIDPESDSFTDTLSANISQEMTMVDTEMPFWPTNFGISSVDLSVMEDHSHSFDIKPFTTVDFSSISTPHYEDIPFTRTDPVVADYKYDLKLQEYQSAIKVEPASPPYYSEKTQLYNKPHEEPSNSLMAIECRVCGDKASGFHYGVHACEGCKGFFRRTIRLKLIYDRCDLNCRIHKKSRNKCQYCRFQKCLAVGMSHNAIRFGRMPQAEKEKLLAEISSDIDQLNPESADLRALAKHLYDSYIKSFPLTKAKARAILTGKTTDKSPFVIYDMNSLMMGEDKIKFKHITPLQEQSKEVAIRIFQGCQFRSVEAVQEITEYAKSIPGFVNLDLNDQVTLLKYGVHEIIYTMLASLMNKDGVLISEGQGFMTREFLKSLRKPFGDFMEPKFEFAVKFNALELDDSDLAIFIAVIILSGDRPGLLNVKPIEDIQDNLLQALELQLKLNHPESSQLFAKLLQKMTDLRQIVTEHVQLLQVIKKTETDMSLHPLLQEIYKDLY
# Method in brief: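 HEK293 cells, PPAR-gamma-UAS-bla, 3000/well. Pre-incubation 6-6.5 h, 37 C. Compound titration with rosiglitazone 50 nM final, 16 h. CCF4 dye, 2 h RT, dual-emission fluorescence.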
# [7] = target: Vitamin D3 receptor (Homo sapiens) (UniProt P11473); assay: qHTS assay for small molecule antagonists of vitamin D receptor signaling (AID 588541; calls by dose curve;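 also: receptor activated by calcitriol during compound treatment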)
# Method in brief: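 VDR-UAS-bla HEK293T cells (2000/well, 2% charcoal-stripped FBS) were treated with titrated compounds plus 1-alpha,25-dihydroxyvitamin D3 (50 nM or 3 nM final) for 16 h at 37 C. CCF4 beta-lactamase fluorescence was read; Hill fits gave IC50.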
# [8] = target: Retinoic acid receptor RXR-alpha (Homo sapiens) (UniProt P19793); assay: qHTS assay for small molecule antagonists of retinoid X receptor alpha signaling (AID 588546; active = well fitted inhibition curve with a large enough effect in the signal ratio, with a control signal flat, not every such curve was filed as active; inconclusive = small, poorly fitted or top-dose-only effect, or effect the other way, or a change in a side signal; inactive = no such curve, though single readings can be large or run the other way; the % refers to the signal ratio;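 also: cells stimulated with 9-cis-retinoic acid as agonist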); settings: HEK293T RXRa-UAS-bla, beta-lactamase ratio, antagonist mode
# Method in brief: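 Beta-lactamase reporter inhibition, read as CCF4 fluorescence ratio (ex 405, em 460/530 nm) after 2 h at RT. HEK293T UAS-bla cells, 2500/well, were stimulated with 9-cis-RA at 500 or 100 nM final alongside test compound for 18 h at 37 C.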
# [9] = target: Bile acid receptor (Homo sapiens) (UniProt Q96RI1); assay: qHTS assay for small molecule antagonists of farnesoid X receptor signaling (AID 588526; calls by dose curve)
# Chain of Bile acid receptor (Homo sapiens) (Q96RI1 whole entry, looked up): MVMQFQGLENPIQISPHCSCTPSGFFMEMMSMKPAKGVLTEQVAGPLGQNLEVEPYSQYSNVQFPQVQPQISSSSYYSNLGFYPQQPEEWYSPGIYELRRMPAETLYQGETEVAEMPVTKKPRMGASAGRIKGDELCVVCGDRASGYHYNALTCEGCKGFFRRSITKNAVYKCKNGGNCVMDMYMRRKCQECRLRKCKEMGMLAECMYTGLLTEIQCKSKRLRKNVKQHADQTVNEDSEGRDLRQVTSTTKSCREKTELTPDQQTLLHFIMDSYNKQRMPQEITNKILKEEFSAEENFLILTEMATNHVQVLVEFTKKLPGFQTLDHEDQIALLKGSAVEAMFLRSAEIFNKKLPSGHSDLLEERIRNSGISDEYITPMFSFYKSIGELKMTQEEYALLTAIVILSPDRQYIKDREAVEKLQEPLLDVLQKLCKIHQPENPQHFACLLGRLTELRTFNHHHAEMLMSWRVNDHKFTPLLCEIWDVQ
# Method in brief: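 Concentration-response titrations were fitted to the Hill equation for half-maximal inhibition and maximal response, with data normalised to 50 uM chenodeoxycholic acid and DMSO control wells. Cells: FXR-UAS-bla HEK293T, dialyzed FBS.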
# [10] = target: Bile acid receptor (Homo sapiens) (UniProt Q96RI1); assay: qHTS assay for small molecule agonists of farnesoid X receptor signaling (AID 588527; calls by dose curve); settings: HEK293T FXR-UAS-bla, beta-lactamase ratio, 16 h; stronger effect = higher value
# Method in brief: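 FXR-UAS-bla HEK293T cells (10% dialyzed FBS) preincubated 5-7 h at 37 C, then compounds at up to 92 uM for 16 h at 37 C. CCF4 beta-lactamase read-out after 2 h RT. Normalized to chenodeoxycholic acid (100 uM) and DMSO; Hill fit gave EC50 and efficacy.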
# [11] = target: Glucocorticoid receptor (Homo sapiens) (UniProt P04150); assay: qHTS assay for small molecule antagonists of glucocorticoid receptor signaling (AID 588533; active = well fitted inhibition curve with a large enough effect in the signal ratio, with a control signal flat, not every such curve was filed as active; inconclusive = small, poorly fitted or top-dose-only effect, or effect the other way, or a change in a side signal; the % refers to the signal ratio;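 also: cells stimulated with 2 nM dexamethasone as agonist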)
# Method in brief: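 Antagonist-mode qHTS: compound titrations added to GRE-bla HeLa cells, then dexamethasone 2 nM final; 18 h, 37 C. CCF4 FRET fluorescence normalized to dexamethasone and DMSO; IC50 from Hill fit.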
# [12] = qHTS assay for small molecule activators of the human pregnane X receptor (PXR) signaling pathway (AID 720659; call rule not given here)
# [13] = target: Androgen receptor (Homo sapiens) (UniProt P10275); assay: qHTS assay for small molecule agonists of androgen receptor signaling (AID 588515; active = well fitted curve in the direction sought with a large enough effect in the signal ratio, with a control signal flat; inconclusive = small, poorly fitted or top-dose-only effect, or effect the other way, or a change in a side signal; inactive = no such curve, though single readings can be large or run the other way; the % refers to the signal ratio); settings: AR-UAS-bla HEK293, beta-lactamase ratio, agonist 16 h; stronger effect = higher value
# Chain of Androgen receptor (Homo sapiens) (P10275 whole entry, looked up): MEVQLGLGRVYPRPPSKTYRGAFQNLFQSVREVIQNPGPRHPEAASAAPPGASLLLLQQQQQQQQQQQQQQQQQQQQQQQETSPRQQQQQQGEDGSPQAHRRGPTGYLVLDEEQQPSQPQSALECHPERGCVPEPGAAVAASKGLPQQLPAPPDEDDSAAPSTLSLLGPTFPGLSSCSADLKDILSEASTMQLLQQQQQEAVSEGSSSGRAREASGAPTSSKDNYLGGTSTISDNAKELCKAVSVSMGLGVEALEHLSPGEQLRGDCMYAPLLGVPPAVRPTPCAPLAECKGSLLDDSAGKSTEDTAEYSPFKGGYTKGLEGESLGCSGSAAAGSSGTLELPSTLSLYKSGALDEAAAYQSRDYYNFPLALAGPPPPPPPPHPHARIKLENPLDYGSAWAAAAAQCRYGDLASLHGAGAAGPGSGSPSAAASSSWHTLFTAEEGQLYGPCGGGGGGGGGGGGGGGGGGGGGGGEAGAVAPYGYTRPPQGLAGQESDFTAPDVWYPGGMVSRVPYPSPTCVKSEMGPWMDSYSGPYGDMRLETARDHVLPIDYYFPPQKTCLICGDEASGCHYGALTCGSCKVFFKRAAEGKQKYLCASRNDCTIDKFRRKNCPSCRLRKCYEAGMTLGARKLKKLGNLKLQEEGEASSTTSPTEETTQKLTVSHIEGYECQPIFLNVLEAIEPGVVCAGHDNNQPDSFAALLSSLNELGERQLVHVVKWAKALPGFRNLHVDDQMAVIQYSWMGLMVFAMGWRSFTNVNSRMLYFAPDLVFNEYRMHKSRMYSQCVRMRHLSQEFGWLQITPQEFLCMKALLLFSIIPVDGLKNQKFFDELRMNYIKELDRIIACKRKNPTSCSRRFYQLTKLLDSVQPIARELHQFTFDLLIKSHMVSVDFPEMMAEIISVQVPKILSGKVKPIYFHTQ
# Method in brief: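 Stimulation of an AR-responsive β-lactamase reporter in GripTite HEK293 cells was measured after 16 h compound exposure at 37 °C, via CCF4 fluorescence after 2 h RT. EC50 from Hill fits, normalized to R1881 at 30 nM.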
# [14] = target: Androgen receptor (Homo sapiens) (UniProt P10275); assay: qHTS assay for small molecule antagonists of androgen receptor signaling (AID 588516; active = well fitted curve in the direction sought with a large enough effect in the signal ratio, with a control signal flat, not every such curve was filed as active; inconclusive = small, poorly fitted or top-dose-only effect, or effect the other way, or a change in a side signal; inactive = no such curve, though single readings can be large or run the other way; the % refers to the signal ratio)
# Method in brief: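 AR-UAS-bla GripTite HEK 293 cells (2000/well) treated with compound titrations plus 10 nM R1881 for 16 h at 37C. Beta-lactamase read by CCF4 FRET (460/530 nm); IC50 from Hill fits, normalized to R1881 and DMSO control wells.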
# [15] = target: ATPase family AAA domain-containing protein 5 (Homo sapiens) (UniProt Q96QE3); assay: HTS assay for small molecules that inhibit ELG1-dependent DNA repair in human embryonic kidney (HEK293T) cells expressing luciferase-tagged ELG1: Hit Confirmation (AID 624248); settings: HEK293T ELG1-luciferase levels, luminescence; cells co-treated with 5-fluorouridine; also: potency is read from the fitted curve at half-maximal effect; nearly all actives have a fitted effect of over 55% in size
# Chain of ATPase family AAA domain-containing protein 5 (Homo sapiens) (Q96QE3 whole entry, looked up, the tested form may be a part): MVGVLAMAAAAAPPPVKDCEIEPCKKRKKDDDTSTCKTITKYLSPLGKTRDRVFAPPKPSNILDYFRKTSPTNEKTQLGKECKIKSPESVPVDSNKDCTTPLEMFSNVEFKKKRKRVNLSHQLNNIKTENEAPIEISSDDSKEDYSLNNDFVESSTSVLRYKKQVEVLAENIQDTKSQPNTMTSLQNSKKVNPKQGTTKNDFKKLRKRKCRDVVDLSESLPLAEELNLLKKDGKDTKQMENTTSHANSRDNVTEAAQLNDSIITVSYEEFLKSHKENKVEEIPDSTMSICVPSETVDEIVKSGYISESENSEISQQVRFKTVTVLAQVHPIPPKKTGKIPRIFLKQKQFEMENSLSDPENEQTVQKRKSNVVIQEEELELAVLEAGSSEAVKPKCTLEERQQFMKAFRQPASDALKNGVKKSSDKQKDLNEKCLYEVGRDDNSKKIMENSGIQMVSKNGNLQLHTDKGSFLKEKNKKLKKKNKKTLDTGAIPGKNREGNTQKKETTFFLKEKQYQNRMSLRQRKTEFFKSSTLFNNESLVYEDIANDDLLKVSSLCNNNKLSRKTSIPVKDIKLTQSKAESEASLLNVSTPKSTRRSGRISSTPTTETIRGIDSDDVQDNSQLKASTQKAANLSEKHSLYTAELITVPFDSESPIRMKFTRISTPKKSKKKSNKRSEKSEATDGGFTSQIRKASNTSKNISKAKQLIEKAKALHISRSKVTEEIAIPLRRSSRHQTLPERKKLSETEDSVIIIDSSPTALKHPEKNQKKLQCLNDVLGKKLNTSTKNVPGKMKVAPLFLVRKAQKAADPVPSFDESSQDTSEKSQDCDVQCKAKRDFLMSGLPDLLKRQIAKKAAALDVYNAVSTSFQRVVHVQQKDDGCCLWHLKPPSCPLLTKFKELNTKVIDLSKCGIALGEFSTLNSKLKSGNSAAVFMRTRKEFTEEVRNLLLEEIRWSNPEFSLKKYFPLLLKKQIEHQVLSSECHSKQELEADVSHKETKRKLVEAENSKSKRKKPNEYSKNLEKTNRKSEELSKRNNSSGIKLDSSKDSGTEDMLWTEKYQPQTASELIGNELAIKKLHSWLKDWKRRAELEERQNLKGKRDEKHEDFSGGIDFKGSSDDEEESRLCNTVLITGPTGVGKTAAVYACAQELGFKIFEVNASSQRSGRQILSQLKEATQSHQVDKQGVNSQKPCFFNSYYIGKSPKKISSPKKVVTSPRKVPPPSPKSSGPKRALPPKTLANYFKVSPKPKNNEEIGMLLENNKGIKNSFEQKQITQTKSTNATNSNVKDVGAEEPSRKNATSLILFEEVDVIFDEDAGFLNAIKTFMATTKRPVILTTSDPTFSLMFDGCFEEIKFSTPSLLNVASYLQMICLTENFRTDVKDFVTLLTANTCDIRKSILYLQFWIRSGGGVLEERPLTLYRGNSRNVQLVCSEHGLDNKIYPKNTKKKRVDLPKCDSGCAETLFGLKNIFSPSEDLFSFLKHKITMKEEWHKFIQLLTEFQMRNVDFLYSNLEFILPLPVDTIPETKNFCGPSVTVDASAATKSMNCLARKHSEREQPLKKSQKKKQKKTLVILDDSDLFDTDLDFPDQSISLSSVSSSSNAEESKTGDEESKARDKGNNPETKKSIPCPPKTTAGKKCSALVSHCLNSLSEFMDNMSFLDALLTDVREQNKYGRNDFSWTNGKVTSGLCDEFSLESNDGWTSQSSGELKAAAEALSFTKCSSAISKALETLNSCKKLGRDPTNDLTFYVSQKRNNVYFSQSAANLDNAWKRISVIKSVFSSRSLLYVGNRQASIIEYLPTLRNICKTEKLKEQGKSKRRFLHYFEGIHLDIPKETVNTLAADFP
# Method in brief: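 Cells (2,000/well) received 5-Fluorouridine plus pin-transferred compound or DMSO and were incubated 16 hr at 37 °C, 5% CO2. Luciferase activity was read by ONE-Glo luminescence after 30 min at room temperature; inhibitors suppress the signal.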
# [16] = target: ATPase family AAA domain-containing protein 5 (Homo sapiens) (UniProt Q96QE3); assay: qHTS screen for small molecules that inhibit ELG1-dependent DNA repair in human embryonic kidney (HEK293T) cells expressing luciferase-tagged ELG1: Hit Confirmation using MMS Stimulated ELG1 (AID 624249); settings: HEK293T luciferase-tagged ELG1 level; also: potency is read from the fitted curve at half-maximal effect; nearly all actives have a fitted effect of over 60% in size
# Method in brief: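 Reporter gene format: suppression of MMS-induced ELG1-luciferase signal in HEK293T cells. MMS is present at 10 µM final, compound incubation lasts 16 h, and detection is by Amplight luciferase reagent.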
# [17] = qHTS screen for small molecules that inhibit ELG1-dependent DNA repair: Hit Confirmation with MMS Viability (AID 624251); settings: Cell viability with MMS;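 also: ELG1-luc HEK293T cells co-treated with 10 µM MMS; potency is read from the fitted curve at half-maximal effect; viability read 16 h after compound addition; nearly all actives have a fitted effect of over 60% in size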
# Method in brief: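 Sixteen hours of compound exposure with MMS at 10 µM final preceded a CellTiter-Glo viability readout in ELG1-luciferase HEK293T cells, which were dosed about 5 h after seeding.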
# [18] = Cell Viability - Jurkat (AID 426;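 active = dose-dependent loss of cell ATP signal giving a full or clear fitted curve, ranked by lower potency value; inconclusive = weak partial curve or response only at the top dose; inactive = no loss of viability signal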;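 also: potency is read from the fitted curve at half-maximal effect; cells exposed to compound for 40 hours at 37 °C before ATP read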); settings: qHTS
# Method in brief: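 Luminescent ATP read-out (CellTiter-Glo, 20 min at room temperature) after 40 hr compound exposure at 37 °C of Jurkat E6-1 cells, 5000/well. Decreased ATP taken as cytotoxicity; AC50 from standard Hill equation.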
# [19] = Cell Viability - H-4-II-E (AID 543);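 also: cells exposed to compound for 40 hours; nearly all actives have a fitted effect of over 35% in size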; also: potency is read from the fitted curve at half-maximal effect
# Method in brief: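 qHTS, rat hepatoma H-4-II-E, 1500 cells/well; 40 hr compound exposure, 37 °C; CellTiter-Glo ATP luminescence after 20 min RT; AC50 by standard Hill fit.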
# [20] = Cell Viability - SH-SY5Y (AID 544); settings: SH-SY5Y neuroblastoma cell viability; viability change, negative = cytotoxic: at 92.2 µM (top of the series);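 also: potency is read from the fitted curve at half-maximal effect; cells exposed to compound for 40 hours; nearly all actives have a fitted effect of over 55% in size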
# Method in brief: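 SH-SY5Y, 1500 cells/well, 5 hr pre-incubation 37 °C; cpd 40 hr 37 °C; CellTiter-Glo 20 min RT; luminescence (ATP) read. qHTS concentration-response, Hill fit → AC50. Tamoxifen, doxorubicin as positive controls.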
compound,measurement,setting,value
CCC[C@@](C)(COC(N)=O)COC(=O)NC(C)C,Potency,[1],inactive
COc1cc2c(cc1O)C[C@H]1c3c(cc(O)c(OC)c3-2)CCN1C,Potency,[1],7.94 µM (active)
CC(C)N(CC[C@@](C(N)=O)(c1ccccc1)c1ccccn1)C(C)C,outcome,[2],inactive
COc1cc(N)c(Cl)cc1C(=O)N[C@@H]1CN2CCC1CC2,Potency,[3],inactive
CC[C@H]1C(=O)OC[C@H]1Cc1cncn1C,outcome,[2],inactive
CN1C[C@H](CO)C=C2c3cccc4[nH]cc(c34)C[C@@H]21,Potency,[1],0.126 µM (active)
CNC(=O)N(C)c1nnc(C(C)(C)C)s1,Potency,[4],inactive
same,Potency,[5],inactive
same,Potency,[6],inactive
same,outcome,[7],inactive
same,max response,[8],-28.5%
c1cncc([C@H]2CCCCN2)c1,Potency,[1],12.6 µM (active)
O=C1C=C2C=C[C@H]3C[C@@]2(O1)[C@H]1CCCCN31,Potency,[1],inactive
COc1nc(NC(C)C)nc(NC(C)C)n1,Potency,[4],inactive
same,outcome,[9],inactive
same,activation,[10],0.515%
same,Potency,[11],inactive
same,Potency,[5],inactive
same,Potency,[6],inactive
same,max response,[8],-8.1%
same,outcome,[12],inactive
CC(C)N1C(=O)c2ccccc2NS1(=O)=O,Potency,[4],inactive
same,Potency,[11],inactive
same,Potency,[5],inactive
same,outcome,[12],inactive
CNC(=O)Oc1cccc2c1OC(C)(C)O2,Potency,[4],inactive
same,outcome,[9],inactive
same,activation,[10],-0.605%
same,Potency,[11],inactive
same,Potency,[6],inactive
CC(C)Nc1nc(Cl)nc(NC(C)C)n1,Potency,[5],inactive
same,Potency,[6],inactive
O=C(O)COc1cc(Cl)c(Cl)cc1Cl,activation,[13],-1.88%
same,Potency,[14],inactive
same,outcome,[9],inactive
same,activation,[10],-6.14%
same,Potency,[11],inactive
same,Potency,[6],inactive
same,outcome,[7],inactive
same,max response,[8],-33.7%
CCc1cccc(C)c1N(C(=O)CCl)C(C)COC (stereo not drawn),outcome,[7],inactive
same,max response,[8],-18.8%
CC(C)OC(=O)Nc1cccc(Cl)c1,outcome,[9],inactive
same,activation,[10],2.06%
same,Potency,[6],inactive
N#Cc1c(Cl)cccc1Cl,Potency,[4],inactive
same,Potency,[11],inactive
same,outcome,[12],inactive
C[C@@]12CC[C@H]3[C@@H](CC[C@]4(O)C[C@H](O)CC[C@@]34C=O)[C@]1(O)CC[C@@H]2C1=CC(=O)OC1,Potency,[15],1.07 µM (active)
same,Potency,[16],0.756 µM (active)
same,Potency,[17],1.07 µM (active)
CNC(C)[C@@H](O)c1ccccc1 (stereo partly drawn),Potency,[3],inactive
COc1cc2c(c(OC)c1OC)-c1ccc(O)c(=O)cc1[C@@H](NC(C)=O)CC2,Potency,[1],inactive
CCCCCCCCCc1ccc(O)cc1,Potency,[18],> 92 µM
same,Potency,[19],inactive
same,Potency,[20],12.6 µM (active)
same,max response,[8],0.938%
CCCCSP(=O)(SCCCC)SCCCC,outcome,[9],inactive
same,Potency,[11],inactive
same,Potency,[5],inactive
same,Potency,[6],inactive
CCC(=O)Nc1ccc(Cl)c(Cl)c1,activation,[13],16.4%
same,max response,[8],-5.6%
same,outcome,[12],inactive
CCS(=O)CCSP(=O)(OC)OC (stereo not drawn),Potency,[4],inactive
same,activation,[13],7.09%
same,Potency,[14],inactive
same,outcome,[9],inactive
same,Potency,[11],inactive
same,Potency,[5],inactive
same,max response,[8],8.07%
same,outcome,[12],inactive
COP(N)(=O)SC (stereo not drawn),Potency,[4],inactive
same,outcome,[9],inactive
same,activation,[10],2.48%
same,Potency,[11],inactive
same,max response,[8],-4.89% and -18.9%
same,outcome,[12],inactive
O=C1C(Cl)=C(Cl)C(=O)C(Cl)=C1Cl,Potency,[18],9.41 µM (active)
same,Potency,[19],50.1 µM (active)
same,Potency,[20],25.1 µM (active)
same,Potency,[4],25.1 µM [inconclusive] (active)
same,Potency,[5],12.6 µM (active)
same,outcome,[12],inactive
C[N+]1=Cc2cc3c(cc2CC1)OCO3,Potency,[1],15.8 µM (active)
COC1CC(OC2CC[C@@]3(C=O)C4CC[C@]5(C)C(C6=CC(=O)OC6)CC[C@@]5(O)C4CC[C@]3(O)C2)OC(C)C1O (stereo partly drawn),Potency,[15],0.706 µM (active)
same,Potency,[16],0.315 µM (active)
same,Potency,[17],0.397 µM (active)
